# An excerpt weighted towards active compounds, which were near 4% of everything screened.
# D1 agonist – agonists of human D1 dopamine receptor; HEK293 T-REx D1 cells, calcium flux, agonist mode; activation, % at 2 µM; 1% of 360,000 active; AID 504660; note: 0% is about no effect
#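 Agonism was scored from calcium flux recorded over 180 s (1 read/s) after pintool compound addition, following a 10-cycle baseline. Cells were inducible force-coupled HEK293 TREx D1, plated overnight at 30 C and loaded with no-wash calcium dye.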
# D1 antag – blocks dopamine activation of the human D1 receptor. P21728. HEK293 TREx D1 cells, calcium flux, dopamine EC80; hits give low values. activity change, negative = inhibition, % at 10 µM. 3.2% of 360,000 active. AID 504652; in the data active = activity change below about -30%; note: % is set by controls: 0 for no effect and ±100 for the full control effect
#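 HEK293 T-REx cells expressing inducible, force-coupled D1 receptor; no-wash Ca dye, 30–90 min RT. Cmpd → 180 s read at 1 Hz → EC80 DA → 180 s read.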
# TRHR enhancer – allosterically enhances the human TRH receptor | AID 493056 | 0.66% of 360,000 active | P34981 | enhancement, % at 2 µM | TRHR cells, fluo-8 calcium fluorescence, EC20 TRH enhancement; in the data active = enhancement above about 30%; note: 0% is about no effect
# Target sequence (P34981 whole entry, looked up): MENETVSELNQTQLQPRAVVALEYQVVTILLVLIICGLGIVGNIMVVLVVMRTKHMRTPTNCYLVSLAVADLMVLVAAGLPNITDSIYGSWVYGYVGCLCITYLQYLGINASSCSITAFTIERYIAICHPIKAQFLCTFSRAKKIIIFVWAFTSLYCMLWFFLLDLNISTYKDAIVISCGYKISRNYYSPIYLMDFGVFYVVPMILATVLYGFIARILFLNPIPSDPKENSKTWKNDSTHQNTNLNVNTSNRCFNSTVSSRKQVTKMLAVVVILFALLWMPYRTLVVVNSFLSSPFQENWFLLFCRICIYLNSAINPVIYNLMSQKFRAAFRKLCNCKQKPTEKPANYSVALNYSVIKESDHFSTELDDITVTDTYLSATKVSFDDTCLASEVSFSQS
#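 Enhancer read-out: after compound pinning and an initial kinetic agonist-mode read, an EC20 of TRH (10 nM final) was injected and fluo-8 calcium signal (Ex 480/Em 530) followed at 1 s/cycle for 100 cycles in TRHR-expressing cells.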
# D1 PAM – human D1 dopamine receptor positive modulation; HEK293 TREx D1 cells, calcium flux, dopamine EC20 potentiation; potentiation, % at 10 µM; 0.036% of 360,000 active; AID 504651; in the data active = potentiation above about 30%; note: 0% is about no effect
# Glioma ERSR ind – inducers of ER stress response in human glioma cells | Potency, µM, for inactives: at the top dose activation, usual class: activators | U87-MG GRP78 promoter luciferase reporter, 16 h | 0.02% of 420,000 active; active = well fitted activation curve with a large enough effect; note: potency is the fitted concentration of half-maximal effect; series mostly up to about 76 µM; % of control where 0% means no effect; nearly all actives have a fitted effect of over 35% in size
#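 ERSR induction read as luciferase luminescence (Bright-Glo, 10 min at room temperature) in stably transfected human U87-MG glioma cells exposed to compounds for 16 h, using GRP78 as sensor.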
# TRHR ag – activates the human TRH receptor | 0.18% of 360,000 active | activation, % at 2 µM | P34981 | TRHR cells, calcium flux fluo-8, FDSS agonist mode; note: 0% is about no effect
#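 Steps: seed TRHR cells overnight; add fluo-8 no-wash Ca dye, RT 30 min–1.5 h; record 10 s baseline; pin-transfer compounds; monitor fluorescence 1 cycle/s for the agonist window. Calcium increases flag candidate agonists.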
# Active calls of the source: *; x = no result shown; ! = not confirmed by another sample. Cut-off read from the data, not from the text of the source, unless noted: active = activation above about 30%; inactive = the rest.
SMILES,D1 agonist,D1 antag,TRHR enhancer,D1 PAM,Glioma ERSR ind,TRHR ag
Cc1cc(NC(=O)c2ccc(NC(=O)CCS(=O)(=O)c3cccs3)cc2)ccc1Br,7,-38*,1,-2,-5%,1
CC(C)(C)OC(=O)N1CCC2(CC1)Oc1ccc(F)cc1C(=O)C21CC(c2cccnc2)=NO1 (configuration not stated),1,-91*,-1,-4,-3%,0
CCn1c(C)cc(C)c(C#N)c1=O,1,-13,-9,-3,-2%,0
COc1ccc(NC(=O)NCCCN2CCN(c3ccccc3F)CC2)cc1,6,-86*,-3,-13,-1%,0
C[C@H](CO)N1C[C@H](C)[C@@H](CN(C)S(=O)(=O)c2cccs2)Oc2c(NS(=O)(=O)c3cn(C)cn3)cccc2C1=O,x,x,x,x,-2%,x
COc1ccccc1Oc1ccc2c(c1)C(=O)N(c1ccc(C)cc1)C2=O,0,-22,-4,1,2%,0
Cc1ccc(-n2nc(-c3ccc(OC(F)(F)F)cc3)cc2N)cc1C,3,-32*,-7,-4,1%,-1
O=C(COC(=O)CC1CC2CCC1C2)Nc1ccc(F)cc1Cl (configuration not stated),x,x,x,x,-1%,x
COC(=O)c1ccc(CN(Cc2ccc(C(=O)OC)o2)C(C)(C)C)o1,3,17,37*,-1,-4%,0
Cc1cccc(CC(=O)c2c[nH]c3ccccc23)c1,1,10,31*,-2,1%,1
CCn1c(SCC(N)=O)nc2c1c(=O)n(C)c(=O)n2C,0,-21,2,1,-3%,1
CCCCN1CC(O)=C(c2nc3ccccc3[nH]2)C1=N,0,-4,-1,1,0%,-1
COc1cc(S(=O)(=O)n2nc(C)cc2C)ccc1Cl,-3,33,0,-3,-3%,0
O=C(Nc1ccc(Br)cc1)c1ccc(Br)c(S(=O)(=O)N2CCCCC2)c1,9,-43*,-10,4,-2%,2
COn1c2c(c3c4no[n+]([O-])c4ccc31)CCCC2,1,-30,-1,-3,-4%,0
Cc1ccc(-c2cc(C(=O)NCCc3ccccc3)c3ccccc3n2)cc1C,2,-31*,0,-2,0%,0
COC1=C(NCc2ccc3c(c2)OCO3)C(=O)C(OC)=C(NCc2ccc3c(c2)OCO3)C1=O,x,x,x,x,-5%,x
COC(=O)c1ccc(OC)c(CN2CCCN(Cc3ccc(C)cc3)S2(=O)=O)c1,5,-34*,3,-3,-4%,1
CC(=O)c1ccc(N2CCN(S(=O)(=O)c3c(C(=O)N4CCCC4)c(C)n(C)c3C)CC2)cc1,2,-13,-3,-8,3%,0
Cc1ccc(NC(=O)C2CCN(S(=O)(=O)c3cccs3)CC2)cc1,22,-37*!,-1,-11,-7%,0
Cc1ccc(N2C(=O)CSC23C(=O)N(CC(=O)Nc2ccccc2F)c2ccccc23)cc1C (configuration not stated),9,-32*,4,-4,-5%,-1
CCOC(=O)C[C@@H](CC(C)=O)C(=O)OCC,x,x,x,x,-5%,x
COC(=O)c1[nH]c2cc(OC)ccc2c1NC(=O)CN1CCC(C(N)=O)(N2CCCCC2)CC1,-1,18,0,-2,-2%,0
O=C(CC(c1ccccc1)c1ccccc1)Nc1nn[nH]n1,4,-31*,-3,-2,-4%,1
COc1ccc(OC)c(C(=O)c2coc3ccc(O)cc23)c1,5,-2,40*,-1,5%,-1
SMILES,D1 agonist,D1 antag,TRHR enhancer,D1 PAM,Glioma ERSR ind,TRHR ag
COCCn1c(SCC(=O)NC2CCCC2)nc2cccnc21,1,8,0,-5,-4%,0
CC(=O)c1cccc(N=C2C(=O)Nc3ccccc32)c1,2,2,-3,-9,1%,0
O=C(Nc1ccccc1Cc1ccccc1)c1ccccc1NS(=O)(=O)c1ccc(Cl)s1,28,-60*,-3,-7,-6%,2
CCOC(=O)C1CCCN(S(=O)(=O)CCNC(=O)c2ccc3c(c2)OCO3)C1 (configuration not stated),3,1,9,6,-3%,-1
CC1CCN(C(=O)Oc2ccccc2)CC1,-2,-14,-4,4,4%,0
CCOC(=O)C1CCN(C(=O)CCn2c(=O)[nH]c3ccsc3c2=O)CC1,2,-37*,3,-7,-6%,0
COc1ccc(CCNC(=O)c2ccc(Cl)c(S(=O)(=O)N(C)c3ccccc3)c2)cc1,18,-31*,-3,-4,-6%,0
CCC(C(=O)Nc1cc(OC)c(NC(=O)c2ccccc2)cc1OC)c1ccccc1 (configuration not stated),7,-6,2,-1,-4%,-2
COc1ccccc1C1C(C#N)=C(N)Oc2c1oc(CO)cc2=O (configuration not stated),0,-7,6,-2,0%,1
OCCNc1nc(-c2ccccc2)nc2ccccc12,4,-35*,-1,-8,-3%,1
Cc1ccc(C2C(C#N)=C(N)Oc3cc(N)ccc32)cc1 (configuration not stated),2,2,-1,-2,-3%,0
O=C(N/N=C/c1cc(Cl)cc([N+](=O)[O-])c1O)c1ccccc1NS(=O)(=O)c1cccs1,4,-30*,-2,-3,0%,1
O=C(CCC(=O)N1CCCC1)Nc1ccc(Cl)c(Cl)c1,0,-33*,-6,-1,-3%,0
O=C(N1CCN(c2ccccc2)CC1)C12CC3CC(CC(C3)C1)C2,2,14,13,6,-5%,-1
Cn1ccnc1SCc1cn2cc(Br)ccc2n1,-1,-8,-4,-1,-16%,0
COCCN(Cc1cc2c(C)cc(C)cc2nc1Cl)C(=O)c1ccccc1F,3,12,5,-3,2%,0
O=C1CC(c2ccco2)CC(O)=C1C=Nc1ccc(Br)cc1 (configuration not stated),3,x,1,-2,5%,3
N#Cc1cc(C(=O)c2cc(F)ccc2O)cn(Cc2ccccc2)c1=O,21,-33*,-4,-13,-8%,5
O=C1C(=O)N(Cc2ccco2)C(c2cccc(Cl)c2)/C1=C(\O)c1ccc2c(c1)OCCO2 (configuration not stated),2,-53*,2,0,0%,0
O=C(OCCN1CCN(C2=NS(=O)(=O)c3ccccc32)CC1)c1cccc(Br)c1,4,12,-9,-9,-5%,3

# From PubChem BioAssay
